PPC-1+TRAIL kill – kills PPC-1 cancer cells in the presence of TRAIL | 220,000 compounds, 0.41% hits | cell killing (% activity), % at 4 µM or 5 µM | AID 1443 | PPC-1 cells + TRAIL, ATPLite viability luminescence;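 active = cell killing above 50% in the first pass at 4 µM, then a duplicate retest at 5 µM averaging 50% or more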;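 also: plate controls were cells with TRAIL plus DMSO for no effect and medium-only wells lacking cells for full effect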
C8 TRAIL sens – caspase-8 TRAIL sensitization. NB7+C8 cells + TRAIL, ATPlite viability luminescence. inhibition (viability loss, TRAIL sensitization), % at 10 µM. 360,000 compounds, 1% hits. AID 624354;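 active = compounds causing at least 50% loss of cell viability in the single-dose screen, relative to plate controls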
iPSC survival up – increases survival of single human iPS cells. hiPSC single-cell survival, ATPlite luminescence; 100% = ROCK inhibitor wells, 0% = DMSO. survival enhancement, % at 20 µM. 360,000 compounds, 0.044% hits. AID 602274; in the data active = survival enhancement above about 18%;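 also: cells exposed to compounds for 16 hours before the ATP read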
HIF-2a inh – blocks HIF-2a reporter activity; 360,000 compounds, 0.72% hits; inhibition, % at 18.8 µM; 786-0 RCC cells HIF-2a reporter, luciferase luminescence, overnight;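 active = inhibition of the luminescence signal of 40% or more relative to plate controls, in a single-dose primary screen at 18.75 µM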
KKLEB tox – reduces viability of KKLEB cystic fibrosis airway cells | activity change (cytotoxicity), % at 5 µM | AID 602141 | KKLEB CF airway cells viability, ATPlite luminescence, overnight; hits give low values; cells stimulated with P. aeruginosa culture filtrate | 360,000 compounds, 0.36% hits;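 active = corrected activity change at or below -50% at 5 µM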
CF NFkB inh – cystic fibrosis NF-kB activation inhibition; KKLEB NF-kB-GFP reporter, PAF-induced, GFP fluorescence overnight; inhibition, % at 5 µM; 360,000 compounds, 0.86% hits; AID 588850;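 active = at least 50% inhibition at 5 µM, scaled per plate between neutral and stimulator controls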;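 also: PAF is a Pseudomonas aeruginosa culture filtrate used as stimulus; plate controls were PAF-stimulated DMSO wells for no effect and unstimulated DMSO wells for full effect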
PPC1 cytotox – kills PPC-1 cells; AID 1447; 1,200 compounds, 50% hits; cytotoxicity, % at 5 µM; PPC-1 viability, ATPlite luminescence, overnight; shares compounds with PPC-1+TRAIL kill;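 active = reconfirmed compounds whose average cytotoxicity reaches 50% or more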;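 also: 0% = DMSO-treated cells and 100% = wells holding medium but no cells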
* marks the source's active call; other numbers are inactive results; / = no result shown. A selection: hits, their analogues and other compounds. The true share with any hit is near 2.2%.

SMILES	PPC-1+TRAIL kill	C8 TRAIL sens	iPSC survival up	HIF-2a inh	KKLEB tox	CF NFkB inh	PPC1 cytotox
C/C(=N\NC(=O)COc1ccc(C(C)(C)C)cc1)c1cc2ccccc2o1	77*	84*	-4	-191	-58*	-3	77*
CCC(=O)Nc1ccc(N2CCN(C(=O)c3ccccc3C)CC2)cc1	-19	-9	1	9	2	4	/
Oc1cc2c(cc1O)[C@@H](c1ccccc1)CNCC2	2	-7	-1	-3	-24	31	/
CN(C)c1ncnc2c1ncn2C1CCCO1 (centres undefined)	/	-7	1	6	5	-6	/
CCc1cc2c(SCC(=O)Nc3cc(C)on3)ncnc2s1	22	-5	0	9	5	-4	/
COc1cc(OC)cc(-c2oc(=O)c3cc(OC)c(OC)cc3c2C(F)(F)F)c1	/	-17	0	1	-7	-2	/
CCCC(C)NC(=O)c1nc(-c2ccccc2)n(-c2ccccc2)n1 (centres undefined)	-8	17	1	17	12	1	4
COc1cc(OC)cc(C(=O)NCC(=O)Nc2ccc(-c3ccccc3)cc2)c1	/	28	0	-185	-1	8	/
Oc1c(C=C2N=c3ccccc3=N2)sc(=S)n1-c1ccccc1	22	0	-2	-14	11	-25	/
O=c1c(Cl)c(N2CCOCC2)cnn1-c1nc2ccccc2[nH]1	20	37	-2	-172	2	4	24
O=C(Nc1ccc2nsnc2c1)c1ccc2c(c1)OCO2	50	48	-1	-185	-7	8	52*
O=C(CSc1nnc(NC(=O)c2cccc(F)c2)s1)NCc1ccco1	/	24	0	-83	5	-9	/
Cc1ccc(C(=O)Nc2ccc3c(c2)OCCO3)o1	62*	54*	-5	-130	-12	-2	59*
CCOc1ccc(C(=O)Cc2ccccc2)cc1	/	14	-1	-238	-20	18	/
COc1ccc(N(C(C)C(=O)NC2CCCCCC2)S(C)(=O)=O)cc1 (centres undefined)	0	4	0	-1	-2	-6	-1
CC(C)c1ccc2oc(-c3ccc(N)cc3)nc2c1	68*	80*	-4	-37	-44	-17	72*
N/C(=N\OC(=O)c1ccc2ccccc2c1)c1ccccn1	53*	71*	-5	26	-68*	19	59*
O=C(NCc1ccc2c(c1)OCO2)c1cc(-c2ccccc2)on1	21	-1	-1	-49	-3	12	13
CCN(CC)C(=O)Cn1cc(S(=O)(=O)CC(=O)Nc2ccc(C(N)=O)cc2)c2ccccc21	/	2	0	2	5	10	/
COc1ccc(-c2cc(=O)oc3cc(OCC(C)=O)ccc23)cc1	25	-18	-1	-15	-6	23	/
C=CCNC(=S)N/N=C(\C)c1ccccn1	33	-7	-4	11	-19	20	41
CCc1ccc2oc(-c3ccc(OC)cc3)cc(=Nc3cccc(C(=O)O)c3)c2c1	49	17	-1	-164	-7	-34	/
O=C(NCCO)c1ccc2c3n(nc2c1)-c1ccccc1CO3	71*	70*	-2	-213	8	-17	70*
O=C(Nc1ccc2c(c1)OCCO2)c1ccccn1	43	75*	-5	-70	-12	11	53*
C=CCOc1ccccc1CNc1cccc(F)c1	-12	-16	-1	3	13	-2	/
SMILES	PPC-1+TRAIL kill	C8 TRAIL sens	iPSC survival up	HIF-2a inh	KKLEB tox	CF NFkB inh	PPC1 cytotox
CN(C)CCNC(=O)c1cccc(-c2cnc3c(NC=O)cc(-c4cccs4)cn23)c1	/	-6	-2	-39	-14	2	/
COc1ccc(-c2cc(=O)c3cc(O)ccc3o2)cc1	19	32	0	-213	1	-51	29
Cc1cc(N2CCOCC2)n2ncc(-c3ccccc3)c2n1	48	69*	-3	-61	-6	5	48
N#CC1=C(N)Oc2cc(N)ccc2C1c1cccc(Br)c1 (centres undefined)	/	10	0	17	-19	40	/
Cc1nn(-c2ccc3ccccc3c2)c(=O)c2ccccc12	19	7	-2	-171	-14	16	/
CCOC(=O)C1=C(CSc2nc(-c3ccncc3)ccc2C#N)OC(N)=C(C#N)C1c1ccc(OC)cc1 (centres undefined)	-12	-1	0	-65	-9	6	-22
Cc1cc(C)c(N(CC(=O)NCc2ccccc2)C(=O)c2csnn2)c(C)c1	/	-18	0	13	8	0	/
COC(=O)C1C(=O)c2c([nH]c(C(=O)OCCOC(C)C)c2C)CC1C (centres undefined)	-9	/	/	/	/	/	-2
Cn1c(/N=C/c2ccc3c(c2)OCO3)nc2ccccc21	2	-4	1	-29	4	1	/
CN(C(=O)CSc1nnc(C(F)(F)F)n1C)c1c(N)n(Cc2ccccc2)c(=O)[nH]c1=O	/	-3	3	3	5	10	/
CCCCCN=Cc1c(C)[nH]n(-c2nc3ccccc3s2)c1=O	91*	84*	-4	10	-7	-2	91*
Cc1nnc2sc(-c3ccccn3)nn12	12	-8	-3	3	5	5	3
COC(=O)CSc1nsc(SCC(=O)OC)c1C#N	5	-19	-2	2	3	-3	/
O=C(Nc1nonc1NC(=O)C1CCCCC1)C1CCCCC1	1	-3	3	26	-11	14	3
COc1ccc(CN(C(=O)c2ccco2)c2ccc(Br)cc2)cc1OC	-8	-8	-3	5	-2	-1	/
O=S1(=O)N=C(Nc2nc3c(s2)CCCC3)c2ccccc21	60*	75*	-2	-180	1	-16	60*
O=c1[nH]cnc2scc(-c3ccc(-c4ccccc4)cc3)c12	58*	42	-2	-219	-24	23	60*
CCOC(=O)C1=C(C)N(CCCC(=O)O)C(=O)NC1c1ccc([N+](=O)[O-])cc1 (centres undefined)	10	8	-2	9	-14	4	6
Cc1cccc(NC(=O)CCc2ccccc2)c1C	/	4	0	-5	-4	6	/
Cc1cc(C)cc(OCC(=O)NC2=NCCS2)c1	-3	3	1	-64	0	3	0
CCn1c2ccccc2c2cc(NC(=O)N3CCOCC3)ccc21	10	-14	12	-162	-4	14	4
O=C(Nc1ccc2c(c1)OCCO2)c1ccccc1F	28	48	-2	-52	-6	-14	33
Nc1ccc(-c2nc3cc([N+](=O)[O-])ccc3o2)cc1	23	32	0	-377	18	-59	/
CC(=O)N=c1sc2nc3ccccc3nc2n1N(C(C)=O)C(C)=O	-3	16	-2	-25	1	12	-10
